Screening data from PubChem.
Most compounds without a hit are left out; they make up all but 7.3% or so of the library.
FLuc modulator: inhibits or activates purified firefly luciferase, miR-21 counter-screen. P08659. purified FLuc, Km substrates, luminescence inhibition. Potency, µM (doses to about 57.5 µM), actives largely listed as inhibitors. 360,000 compounds, 6.9% hits. AID 588342; further: nearly all actives have a fitted effect of over 55% in size
Target sequence (P08659 whole entry, looked up): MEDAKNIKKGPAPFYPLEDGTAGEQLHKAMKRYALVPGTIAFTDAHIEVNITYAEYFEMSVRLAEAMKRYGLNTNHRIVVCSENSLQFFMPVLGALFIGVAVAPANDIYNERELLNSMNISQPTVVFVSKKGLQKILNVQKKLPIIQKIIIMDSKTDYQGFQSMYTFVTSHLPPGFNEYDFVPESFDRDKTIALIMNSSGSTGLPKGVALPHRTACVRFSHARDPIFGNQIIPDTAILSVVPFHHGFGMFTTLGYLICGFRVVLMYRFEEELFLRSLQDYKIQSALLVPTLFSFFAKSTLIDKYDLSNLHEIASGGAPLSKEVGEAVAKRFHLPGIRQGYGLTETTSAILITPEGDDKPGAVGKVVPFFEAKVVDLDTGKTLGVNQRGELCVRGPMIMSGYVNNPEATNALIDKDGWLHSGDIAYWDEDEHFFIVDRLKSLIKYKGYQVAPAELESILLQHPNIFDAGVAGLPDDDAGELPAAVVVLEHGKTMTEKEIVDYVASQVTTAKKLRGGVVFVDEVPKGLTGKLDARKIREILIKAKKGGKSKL
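Biochemical qHTS of compounds, final roughly 60 µM downward over six points, against 10 nM purified firefly luciferase using Km concentrations of substrates (10 uM D-luciferin, 10 uM ATP) in Tris acetate pH 7.5 buffer; luminescence output.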
SMN2 splice up: increases expression of the SMN2 splice variant; 210,000 compounds, 2.8% hits; Potency, µM (series often up to 46.1 µM), actives largely listed as activators; HEK293 SMN2-luciferase splicing reporter, luminescence, 30-36 h; further: nearly all actives have a fitted effect of over 55% in size
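HEK293 cells carry an SMN2 minigene-luciferase reporter in which exon 7 inclusion puts luciferase in frame. Cells were seeded at 2000 cells/well, attached for 10-12 hours, then exposed to compounds for 30-36 hours at 37C before ONE-Glo luminescence.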
ELG1 genotoxic: genotoxicity induction in ELG1-luciferase HEK293T cells; HEK293T ELG1-luciferase reporter, luminescence, 16 h; 330,000 compounds, 1.3% hits; Potency, µM (doses to about 46 µM), hits mostly activators; further: nearly all actives have a fitted effect of over 60% in size
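Step 1: seed 2,000 HEK293T ELG1-luciferase cells per well. Step 2: add compound or DMSO, incubate 16 hr at 37 °C. Step 3: ONE-Glo, 30 min at room temperature, read luminescence.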
uPA generation: cell surface uPA generation inhibition; cell surface uPA generation assay, qHTS; Potency, µM (series often up to 38.3 µM), actives largely listed as inhibitors; 330,000 compounds, 0.31% hits; AID 540303; active means well fitted inhibition curve with a large enough effect; inconclusive means small, poorly fitted or top-dose-only effect; inactive means no such curve, though single readings can be large or run the other way; tested in mouse RAW 264.7 cells; further: nearly all actives have a fitted effect of over 55% in size
NPC1 promoter act: activators of NPC1 promoter; Huh7 NPC1 promoter luciferase reporter, 24 h; Potency, µM (series often up to 9.22 µM), hits mostly activators; 320,000 compounds, 2.4% hits; further: nearly all actives have a fitted effect of over 60% in size
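Stably transfected Huh7 (NPC1 promoter→luciferase), 1500 cells/well in Opti-MEM + 10% FBS, 2 h settle, then compound 24 h at 37 °C. Luminescence after 10 min with Amplite reagent.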
Rab9 prom act: activators of Rab9 promoter | Huh7 Rab9 promoter-luciferase reporter, luminescence, 24 h | AID 485297 | Potency, µM (top dose mostly 9.22 µM), hits mostly activators | 320,000 compounds, 2.8% hits; further: nearly all actives have a fitted effect of over 60% in size
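Luminescence read-out: Huh7 cells stably expressing Rab9-luciferase, treated 24 h with compound at 37 °C, then lysed with luciferase reagent for 10 min at ambient before reading.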
Each line names hits and unclear results; the compound was inactive in the other large screens. Unless noted, the call rests on the fitted dose curve; in most records, active means well fitted curve in the direction sought with a large enough effect; inconclusive means small, poorly fitted or top-dose-only effect, or another doubt; inactive means no such curve, though single readings can be large; an effect the other way counts as inactive or inconclusive.

CCc1ccc(S(=O)(=O)c2c(C(=O)c3ccc(C)c(C)c3)cnc3ccccc23)cc1	none (no result: ELG1 genotoxic, uPA generation, NPC1 promoter act, Rab9 prom act)
COc1ccc(NC(=O)Cn2c(C)cc3ccccc3c2=O)c(OC)c1	none (no result: ELG1 genotoxic, uPA generation, NPC1 promoter act, Rab9 prom act)
Oc1ccc(-c2csc(Nc3cccc4ccccc34)n2)cc1O	FLuc modulator inconclusive (no result: SMN2 splice up)
Cc1ccc(S(=O)(=O)N2CCC(C(=O)OC(C)C(=O)N(C)c3ccccc3)CC2)cc1C (configuration not stated)	none (no result: SMN2 splice up)
Cc1nc2oc(C(=O)c3ccc(Br)cc3)c(N)c2c2c1COC(C)(C)C2	none (no result: SMN2 splice up)
CCOC(=O)c1ccc(Nc2nc(-c3cccnc3)nc3ccccc23)cc1	none
NC(=O)Nc1ccc2c(c1)OCCO2	FLuc modulator 21.3µM, ELG1 genotoxic inconclusive
COc1cccc2cc(C(=O)NCc3ccccc3)c(=N)oc12	FLuc modulator 11µM (no result: SMN2 splice up)
CC(C)OCCCNC(=O)CN1C(=O)c2ccccc2Sc2ncccc21	none (no result: SMN2 splice up, ELG1 genotoxic, uPA generation, NPC1 promoter act, Rab9 prom act)
CC(C)(C)NC(=S)Nc1ccc(Br)cc1	FLuc modulator 19µM
CCOC(=O)c1[nH]c(C)c(CCC(=O)NCc2cccc(C)c2)c1C	none (no result: SMN2 splice up, ELG1 genotoxic, uPA generation, NPC1 promoter act, Rab9 prom act)
Cc1cccc(C)c1NC(=O)c1cn(-c2ccccc2)nc1-c1ccccc1	FLuc modulator inconclusive
CCOC(=O)c1ccc(N2C(=O)c3[nH]nc(-c4ccc(C)cc4)c3C2c2cccc(F)c2)cc1 (configuration not stated)	none (no result: ELG1 genotoxic, uPA generation, NPC1 promoter act, Rab9 prom act)
Cc1ccnc(NC(=O)CSc2ccc3c(c2)OCCO3)c1	FLuc modulator inconclusive, ELG1 genotoxic 18.3µM (no result: SMN2 splice up)
CCOC(=O)C1=C(Cc2ccc(Cl)cc2)C(=O)c2ccccc2C1=O	FLuc modulator 21µM, uPA generation inconclusive
O=C(Nc1ccc(-c2cn3c(n2)SCC3)cc1)c1ccco1	FLuc modulator 8.5µM, ELG1 genotoxic inconclusive, NPC1 promoter act 2.5µM, Rab9 prom act 0.89µM (no result: SMN2 splice up)
COc1cccc(/C=N/n2c(=S)n(C)c3ccccc32)c1OC	FLuc modulator 10.7µM
O=C(Nc1nnc(-c2ccc(Br)cc2)o1)c1cccc(N2C(=O)CCC2=O)c1	FLuc modulator 12µM (no result: SMN2 splice up)
CC(=O)Nc1ccccc1-c1nc2ccccc2n(CC(=O)Nc2cccc(C(F)(F)F)c2)c1=O	none (no result: SMN2 splice up, ELG1 genotoxic, uPA generation, NPC1 promoter act, Rab9 prom act)
COc1cc(/C=C2\SC(=S)N(Nc3ccccc3)C2=O)ccc1O	FLuc modulator 5.36µM, ELG1 genotoxic inconclusive
Cc1ccc(-c2nnc(CCC(=O)NCC3C4CC5CC(C4)CC3C5)o2)s1 (configuration not stated)	FLuc modulator 19µM, ELG1 genotoxic inconclusive, NPC1 promoter act inconclusive, Rab9 prom act 2.5µM (no result: SMN2 splice up)
COc1ccccc1CN1CCCC2(CCN(C(=O)c3ccncc3)CC2)C1	none (no result: FLuc modulator, ELG1 genotoxic, uPA generation, NPC1 promoter act, Rab9 prom act)
CC(=O)Nc1ccc(-c2csc(Nc3ccccn3)n2)cc1	FLuc modulator inconclusive, ELG1 genotoxic inconclusive, NPC1 promoter act 0.5µM, Rab9 prom act 0.45µM (no result: SMN2 splice up)
O=C(CSc1nc2ccccc2o1)c1ccccc1	FLuc modulator 11µM, NPC1 promoter act inconclusive, Rab9 prom act inconclusive
CC(C)OCCCn1c(=O)c2ccccc2n2c(-c3ccc(F)c(F)c3)nnc12	none (no result: SMN2 splice up, ELG1 genotoxic, uPA generation, NPC1 promoter act, Rab9 prom act)
COc1ccc(NC(=O)C(C)n2nnc3sc(-c4ccccc4)cc3c2=O)cc1Cl (configuration not stated)	FLuc modulator 6.01µM (no result: ELG1 genotoxic, uPA generation, NPC1 promoter act, Rab9 prom act)
CCc1ccc(N2C(=O)CC(c3cc(OC)ccc3OC)C3=C2COC3=O)cc1 (configuration not stated)	none (no result: ELG1 genotoxic, uPA generation, NPC1 promoter act, Rab9 prom act)
Cc1ccccc1CNC(=O)C1CCN(c2nn3cc(-c4ccc(F)cc4)nc3s2)CC1	none (no result: SMN2 splice up, ELG1 genotoxic, uPA generation, NPC1 promoter act, Rab9 prom act)
O=C(O)c1ccc(NC(=O)c2cn(-c3ccccc3)nc2-c2cccc(Cl)c2)cc1	FLuc modulator 3.8µM (no result: SMN2 splice up)
O=C(N/N=C1\C/C(=N\NC(=O)c2ccncc2)c2ccccc21)c1ccncc1	FLuc modulator 4.8µM, uPA generation inconclusive (no result: SMN2 splice up)
